Experimental data from PubChem BioAssay AID1159580 (chemical genetic matrix, 2015).
Where “and” joins values, the source holds several entries; their conditions need not be identical. Equal values may be shown once. Out of some 5,500 compounds screened, about 2,000 (36%) were called active. Roughly 18% stayed inconclusive and do not appear here. Rule as the data show it: active = normalized growth mostly below about 0.91 (no sharp cut-off); inconclusive = no clear call, values can overlap the other calls; inactive = mostly above about 0.92. The list shows a part of the results.

Test: chemical genetic growth profiling, strain panel (AID 1159580);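 also: tested at 20 µM; growth read once vehicle control cultures reached saturation at 30 °C; 1 = growth at the plate median or of vehicle wells; lower values mean less growth of the strain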
Settings: S. cerevisiae deletion strains, growth OD
[1] = locus YGR229C, strain SMI1, hits give low values
[2] = locus YJR075W, strain HOC1, hits give low values

Measured: normalized growth

N[C@@H]1[C@@H](O)[C@H](O)[C@@H](CO)O[C@H]1O
inactive: locus YAL021C, strain ccr4, hits give low values 1.03 | locus YAL026C, strain drs2, hits give low values 1.01 | locus YAL030W, strain snc1, hits give low values 1.02 | locus YBL061C, strain skt5, hits give low values 1.03 | locus YBR009C, strain hhf1, hits give low values 1.02 | locus YBR021W, strain FUR4, hits give low values 1.01 | locus YBR023C, strain chs3, hits give low values 1.02 | locus YBR171W, strain sec66, hits give low values 1.04 | locus YBR229C, strain ROT2, hits give low values 1.01 | locus YBR231C, strain swc5, hits give low values 1.02 | locus YBR279W, strain paf1, hits give low values 1.03 | locus YCL011C, strain gbp2, hits give low values 1.02 | locus YCL016C, strain dcc1, hits give low values 1.02 | locus YCL029C, strain bik1, hits give low values 0.998 | locus YCL061C, strain MRC1, hits give low values 1.03 | locus YCL069W, strain vba3, hits give low values 1.02 | locus YCR088W, strain abp1, hits give low values 1.02 | locus YDL005C, strain med2, hits give low values 1.02 | locus YDL035C, strain GPR1, hits give low values 1 | locus YDL040C, strain nat1, hits give low values 1.01 | locus YDL074C, strain BRE1, hits give low values 1 | locus YDL101C, strain DUN1, hits give low values 1.01 | locus YDL185W, strain tfp1, hits give low values 1.01 | locus YDL192W, strain arf1, hits give low values 1.02 | locus YDR001C, strain nth1, hits give low values 1.02 | locus YDR069C, strain doa4, hits give low values 1.02 | locus YDR101C, strain arx1, hits give low values 0.975 | locus YDR137W, strain rgp1, hits give low values 1.03 | locus YDR150W, strain NUM1, hits give low values 1 | locus YDR159W, strain sac3, hits give low values 1.03 | locus YDR162C, strain NBP2, hits give low values 1 | locus YDR195W, strain ref2 1.04 | locus YDR297W, strain sur2, hits give low values 1.01 | locus YDR318W, strain mcm21, hits give low values 1 | locus YDR334W, strain swr1, hits give low values 1.02 | locus YDR335W, strain msn5, hits give low values 1.03 | locus YDR388W, hits give low values 1 | locus YDR392W, strain spt3, hits give low values 1 | locus YDR502C, strain sam2, hits give low values 1.01 | locus YEL003W, strain gim4, hits give low values 1.02 | locus YEL037C, strain rad23, hits give low values 1.02 | locus YEL061C, strain CIN8 (second series), hits give low values 1.02 | locus YEL061C, strain CIN8, hits give low values 1.02 | locus YER015W, strain faa2, hits give low values 1.03 | locus YER016W, strain bim1, hits give low values 1.01 | locus YER110C, hits give low values 1 | locus YER111C, strain swi4, hits give low values 1.03 | locus YER155C, strain BEM2 (second series), hits give low values 1.05 | locus YER155C, strain BEM2, hits give low values 1 | locus YER167W, strain BCK2, hits give low values 1.01 | locus YFR010W, strain ubp6, hits give low values 1.01 | locus YGL078C, strain dbp3, hits give low values 1.01 | locus YGL086W, strain mad1, hits give low values 0.999 | locus YGL167C, strain pmr1, hits give low values 1.03 | locus YGL173C, strain kem1, hits give low values 1.03 | locus YGL227W, strain vid30, hits give low values 1.02 | locus YGL240W, strain doc1, hits give low values 1.04 | locus YGL248W, strain PDE1, hits give low values 1.01 | locus YGL253W, strain hxk2, hits give low values 1.02 | locus YGR078C, strain PAC10, hits give low values 1 | locus YGR135W, strain pre9, hits give low values 1.05 | [1] 1 | locus YGR252W, strain gcn5, hits give low values 1.01 | locus YHR013C, strain ard1, hits give low values 1.06 | locus YHR027C, strain rpn1, hits give low values 1.06 | locus YHR030C, strain SLT2, hits give low values 1 and 0.98 | locus YHR079C, strain IRE1 (second series), hits give low values 1.01 | locus YHR079C, strain IRE1, hits give low values 0.968 | locus YHR094C, strain hxt1, hits give low values 0.998 | locus YHR129C, strain ARP1, hits give low values 0.994 | locus YHR142W, strain chs7, hits give low values 1.01 | locus YHR200W, strain rpn10, hits give low values 1.01 | locus YIL066C, strain RNR3, hits give low values 1 | locus YIL073C, strain SPO22, hits give low values 1.04 | locus YIL125W, strain kgd1, hits give low values 1.01 | locus YIR030C, strain dcg1, hits give low values 1.01 | locus YJL092W, strain hpr5, hits give low values 1.03 | locus YJL095W, strain BCK1 (second series), hits give low values 1.01 | locus YJL095W, strain BCK1, hits give low values 1.01 and 0.986 | locus YJL115W, strain asf1, hits give low values 1.03 | locus YJL129C, strain trk1, hits give low values 1.04 | locus YJL134W, strain LCB3, hits give low values 1.01 | locus YJL154C, strain vps35, hits give low values 1.02 | locus YJL164C, strain tpk1, hits give low values 1.04 | locus YJL166W, strain qcr8, hits give low values 1.03 | locus YJL168C, strain set2, hits give low values 1 | locus YJL187C, strain SWE1 (second series), hits give low values 1 | locus YJL187C, strain SWE1, hits give low values 1.01 | locus YJR043C, strain POL32, hits give low values 0.992 | locus YJR066W, strain TOR1, hits give low values 0.937 | [2] 1 | locus YKL009W, strain mrt4, hits give low values 1.01 | locus YKL068W, hits give low values 1 | locus YKL085W, strain MDH1 (second series), hits give low values 1.01 | locus YKL085W, strain MDH1, hits give low values 1.01 | locus YKL160W, strain elf1, hits give low values 1.04 | locus YKR001C, strain vps1, hits give low values 0.993 | locus YKR026C, strain gcn3, hits give low values 1.02 | locus YKR091W, strain srl3, hits give low values 1.02 | locus YLL001W, strain dnm1, hits give low values 1.03 | locus YLL026W, hits give low values 1.01 | locus YLL041C, strain sdh2, hits give low values 1.01 | locus YLR027C, strain aat2, hits give low values 1.01 | locus YLR039C, strain RIC1, hits give low values 1.05 | locus YLR058C, strain SHM2, hits give low values 1.01 | locus YLR102C, strain apc9, hits give low values 1 | locus YLR113W, strain HOG1, hits give low values 0.985 | locus YLR221C, strain rsa3, hits give low values 1.03 | locus YLR258W, strain gsy2, hits give low values 1.02 | locus YLR262C, strain YPT6 (second series), hits give low values 1.06 | locus YLR262C, strain YPT6, hits give low values 1.02 | locus YLR268W, strain sec22, hits give low values 1.01 | locus YLR320W, strain mms22, hits give low values 1.05 | locus YLR330W, strain CHS5, hits give low values 1 | locus YLR342W, strain FKS1 (second series), hits give low values 1.01 | locus YLR342W, strain FKS1, hits give low values 1.02 | locus YLR357W, strain rsc2, hits give low values 1.05 | locus YLR370C, strain arc18, hits give low values 1.02 | locus YLR371W, strain rom2, hits give low values 0.991 | locus YLR384C, strain iki3, hits give low values 1.03 | locus YLR418C, strain cdc73, hits give low values 1.01 | locus YML016C, strain PPZ1, hits give low values 1 | locus YML032C, strain rad52, hits give low values 0.994 | locus YML120C, strain ndi1, hits give low values 1.03 | locus YML124C, strain tub3, hits give low values 1.01 | locus YMR058W, strain fet3, hits give low values 1.02 | locus YMR078C, strain ctf18, hits give low values 1.01 | locus YMR125W, strain sto1, hits give low values 1.04 | locus YMR129W, hits give low values 1.01 | locus YMR205C, strain PFK2, hits give low values 1.04 | locus YMR223W, strain ubp8, hits give low values 1.02 | locus YMR231W, strain pep5, hits give low values 1.02 | locus YMR307W, strain GAS1, hits give low values 1.01 | locus YNL067W, strain RPL9B, hits give low values 1.01 | locus YNL071W, strain lat1, hits give low values 1.03 | locus YNL183C, strain NPR1, hits give low values 0.962 | locus YNL209W, strain ssb2, hits give low values 1.01 | locus YNL233W, strain BNI4, hits give low values 1.01 | locus YNL248C, strain rpa49, hits give low values 1.03 | locus YNL250W, strain rad50, hits give low values 1.05 | locus YNL271C, strain bni1, hits give low values 1.02 | locus YNL298W, strain CLA4, hits give low values 1.01 | locus YNL307C, strain MCK1, hits give low values 1.01 | locus YNL322C, strain KRE1 (second series), hits give low values 1.04 | locus YNL322C, strain KRE1, hits give low values 1 | locus YNR049C, strain mso1, hits give low values 1.02 | locus YNR052C, strain pop2, hits give low values 1.01 | locus YOL006C, strain TOP1, hits give low values 1.05 | locus YOL012C, strain htz1 0.886 | locus YOL147C, strain pex11, hits give low values 1.01 | locus YOR001W, strain rrp6, hits give low values 1.04 | locus YOR061W, strain CKA2, hits give low values 1 | locus YOR069W, strain VPS5, hits give low values 1.01 | locus YOR070C, strain gyp1, hits give low values 1.03 | locus YOR080W, strain dia2, hits give low values 1.04 | locus YOR083W, strain WHI5, hits give low values 1.04 | locus YOR106W, strain vam3, hits give low values 1.06 | locus YOR136W, strain idh2, hits give low values 1.01 | locus YOR144C, strain elg1, hits give low values 1 | locus YOR184W, strain ser1, hits give low values 1.01 | locus YOR231W, strain MKK1, hits give low values 1 | locus YOR265W, strain rbl2, hits give low values 1.06 | locus YOR270C, strain vph1, hits give low values 1.08 | locus YOR290C, strain snf2, hits give low values 0.979 | locus YOR316C, strain cot1, hits give low values 1.01 | locus YPL051W, strain arl3, hits give low values 1.03 | locus YPL078C, strain atp4, hits give low values 1.03 | locus YPL106C, strain sse1, hits give low values 1.03 | locus YPL240C, strain hsp82, hits give low values 1.02 | locus YPL256C, strain CLN2, hits give low values 0.985 | locus YPR119W, strain clb2, hits give low values 1.01 | locus YPR141C, strain kar3, hits give low values 1.01 | locus YPR163C, strain tif3, hits give low values 1.01 | locus YPR167C, strain met16, hits give low values 1.01 | strain wtn01, hits give low values 1.02

OCC1O[C@H](O)C(Cl)C(O)C1O (some centres undefined)
inactive: locus YAL013W, strain DEP1, hits give low values 1.01 | locus YAL040C, strain CLN3, hits give low values 1.01 | locus YCL061C, strain MRC1 (second series), hits give low values 1.01 | locus YDR363W, strain ESC2, hits give low values 0.977 | locus YER002W, strain NOP16, hits give low values 1 | [1] 0.994 | [2] 0.984 | locus YNL128W, strain TEP1, hits give low values 1.01 | locus YNL175C, strain NOP13, hits give low values 1.02 | locus YNL197C, strain WHI3, hits give low values 0.986 | locus YNL224C, strain SQS1, hits give low values 1 | locus YOR083W, strain WHI5 (second series), hits give low values 1.02 | locus YPL055C, strain LGE1, hits give low values 0.979 | locus YPL241C, strain CIN2, hits give low values 1.01
